Laboratory results from the supplement of paper PMC6555819.

What was measured:
Test in all cases: PBM binding z-score (relative to random genomic background probes); higher = stronger binding; sequences stand for … in GC…GCGATTGACAGCGTAGAATGAAGG
[1] = tested on: FXR:RXRa (NR concentration 270 nM, RXRa partner concentration 90 nM)
Procedure, shortened: (§1)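 The probes on custom Agilent 4×180K protein-binding microarrays were double-stranded, with 34-nt variable regions bearing direct-repeat seeds, single-nucleotide variants, half-site ablations and random human genomic background sequences. Incubation lasted 1 h with ligand-free nuclear receptor dimers in PBS pH 7.4, 2% milk, 0.02% Triton X-100, 1 mM DTT, 0.2 mg/mL BSA and 0.4 mg/ml salmon testes DNA. Antibodies against each partner (one per run) detected bound dimers, and fluorescence scans were regression-normalized. Binding z-scores take the random background probes as reference.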

[2] = tested on: LXRa:RXRa (NR concentration 270 nM, RXRa partner concentration 90 nM)
Procedure, shortened: as §1

[3] = tested on: LXRa homodimer (NR concentration 270 nM)
Procedure, shortened: as §1

[4] = tested on: LXRb:RXRa (NR concentration 270 nM, RXRa partner concentration 90 nM)
Procedure, shortened: as §1

[5] = tested on: LXRb homodimer (NR concentration 270 nM)
Procedure, shortened: as §1

[6] = tested on: PPARa:RXRa (NR concentration 270 nM, RXRa partner concentration 90 nM)
Procedure, shortened: as §1

[7] = tested on: PPARg:RXRa (NR concentration 180 nM, RXRa partner concentration 90 nM)
Procedure, shortened: as §1

[8] = tested on: PPARg:RXRa 270nM:90nM, anti-RXR (NR concentration 270 nM, RXRa partner concentration 90 nM)
Procedure, shortened: as §1

[9] = tested on: PPARg:RXRa 30nM:10nM, anti-RXR (NR concentration 30 nM, RXRa partner concentration 10 nM)
Procedure, shortened: as §1

[10] = tested on: PPARg:RXRa 90nM:30nM, anti-RXR (NR concentration 90 nM, RXRa partner concentration 30 nM)
Procedure, shortened: as §1

| Sequence | PBM binding z-score [1] | PBM binding z-score [2] | PBM binding z-score [3] | PBM binding z-score [4] | PBM binding z-score [5] | PBM binding z-score [6] | PBM binding z-score [7] | PBM binding z-score [8] | PBM binding z-score [9] | PBM binding z-score [10] |
| --- | --- | --- | --- | --- | --- | --- | --- | --- | --- | --- |
| AGAATGAGGTTATTAAGATCACGGAATTGCGGTC | 1.57 | 1.78 | 0.215 | 1.57 | 0.0573 | 3.18 | 1.99 | 2.7 | 0.647 | 1.6 |
| ATCTCTACGTAACCAAGTTCAGTGAATGCCGAAC | 0.0268 | 0.0264 | 0.728 | 0.389 | 1.1 | 0.166 | 0.223 | 0.137 | 0.163 | 0.36 |
| GCTCGGAGGACAAGTTCAGAGCTTTGTCCGTAGA | 0.263 | 0.115 | -0.227 | 0.0203 | -0.625 | 0.311 | -0.94 | -0.31 | -1.15 | -0.738 |
| GGAACGAGGGCTAGTTGATAGCAGAGTTTGATGG | -0.569 | -0.717 | -0.679 | -0.908 | -0.992 | -0.745 | 0.203 | -0.227 | -0.133 | -0.567 |
| TAGAGTAGGTTAGTCGGGGCATTCAGCCAACATA | 0.871 | 0.485 | 0.155 | 0.87 | 1.54 | 1.16 | 0.583 | 1.65 | 0.884 | 1.33 |
| ACTAGCAGGCCAAGTTTGGGTCACTCATACAAAG | 0.242 | 0.317 | -0.104 | 0.786 | -0.557 | 1.28 | 0.573 | 0.501 | -0.211 | -0.146 |
| AGAATGAGGTTATTAAGATCGGGGAATTGCGGTC | 1.39 | 1.31 | 0.0422 | 1.14 | 0.139 | 2.39 | 0.982 | 1.43 | 0.253 | 0.888 |
| CCTACTGGGCCATTCAGAGGTCATTCATCATATG | 2.68 | 4.55 | 6.9 | 4.38 | 0.909 | 3.72 | 2.08 | 3.3 | 0.754 | 2.26 |
| CCTCGGAGGACAACAGGAAGTCAGAGCTGCCAGA | -0.229 | -0.454 | -0.458 | -0.667 | -0.823 | -0.671 | 0.123 | -0.726 | -1.03 | -1.13 |
| ATCTCTAGGTAAAGTTCAGTGAAAGATCGATAGA | 1.38 | 2.08 | 1.69 | 1.3 | 0.964 | 2.35 | 3.26 | 4.38 | 2.33 | 3.93 |
| CGAACTAGGTCAAGGACAGTCAATCTCCGCACGC | 3.39 | 2.64 | 0.323 | 1.57 | -0.248 | 4.76 | 7.58 | 6.42 | 3.9 | 5.59 |
| GCTAATTGGTCAGTAAAAGGTCACACACCGGTCG | 3.55 | 4.31 | 5.15 | 4.41 | 1.19 | 4.8 | 3.38 | 4.52 | 2.45 | 3.96 |
| CCTACTGGGCCACGAAAGGTCATTGATTCAGTGA | 3.58 | 5.34 | 4.9 | 4.15 | 0.552 | 4.58 | 4.57 | 5.08 | 2.53 | 4.4 |
| GCGAATGGGGCATCAGCAGGTTACCATAACTTAA | -0.164 | -0.221 | -0.232 | 0.924 | -0.446 | 0.796 | 0.281 | -0.0121 | -0.215 | -0.384 |
| GCTGCTAGGTCAACTGATGATCAGCTAAAGCTCG | 3.88 | 2.96 | -0.334 | 2.02 | 0.0909 | 3.68 | 2.88 | 3.19 | 0.694 | 2.07 |
| ATCTGTAGGTAAGACTCAGTTCAGTGAAGAACGC | 0.0473 | 0.226 | 0.296 | 0.0254 | -0.0598 | 0.0967 | 0.00745 | 0.0947 | -0.305 | -0.0173 |
| CCAGACAGGTTAAAGGTAACTCAGTCTGGTACGC | 1.95 | 1.84 | 0.195 | 1.63 | -0.137 | 3.7 | 4.55 | 4.78 | 3.23 | 5.29 |
| CCGACTGGCGCAAAGGTTACCATACTCAGTACGA | 0.725 | 1.29 | -0.0542 | 1.78 | -0.938 | 3.45 | 5.96 | 6.74 | 4.81 | 6.59 |
| TAGCCTAGGTCAGATCGGGCCGGTATACGCTATA | 1.49 | 0.768 | -0.645 | 0.506 | -0.232 | 1.27 | 0.615 | 0.655 | -0.199 | 0.0642 |
| GCGACTGGGGCAAAGCAGGTTACTATAAGGTTGG | 0.109 | 0.31 | -0.478 | 0.342 | -0.602 | 1.4 | 1.31 | 1.5 | 0.185 | 1.06 |
| ATCGAAAGGTCGACGGGGTGAGTATACACCGTTT | 4.95 | 3.54 | 0.287 | 3.23 | 0.368 | 4.57 | 3 | 3.48 | 0.859 | 2.28 |
| TCTAGTTGGTCAACGGTCACACACTCGAAATGCG | 0.705 | 0.745 | 0.892 | 1.04 | 0.0272 | 2.38 | 3.99 | 5.35 | 4.78 | 5.32 |
| CAGACTGGGGCAGAAAGGTTACCATACCATCCGG | 1.11 | 1.5 | -0.0304 | 1.4 | 0.122 | 2.53 | 2.23 | 3.3 | 1.29 | 2.79 |
